Results: PubChem BioAssay (EPA / NIEHS)
“And” between values parts separate entries of the source, which are not always exact repeats. Equal values may be shown once. Inconclusive results are not listed. Where a structure was tested more than once in an assay, its records may differ in their call. The source made the active and inactive calls. Rule for the calls, unless noted: active = hit-call score of the fitted dose curve at least 0.9, where 1 is the maximum; inconclusive = response in the unintended direction; inactive = score below 0.9.

Columns and labels:
[1] = target: Cellular tumor antigen p53 (Homo sapiens) (UniProt P04637); experiment: TOX21_p53_BLA_p5_ratio: Tox21 HCT-116 p53 Agonism Beta-lactamase Assay, Ratio, Phase 5 (AID 2283599)
Chain of Cellular tumor antigen p53 (Homo sapiens) (P04637 whole entry, looked up): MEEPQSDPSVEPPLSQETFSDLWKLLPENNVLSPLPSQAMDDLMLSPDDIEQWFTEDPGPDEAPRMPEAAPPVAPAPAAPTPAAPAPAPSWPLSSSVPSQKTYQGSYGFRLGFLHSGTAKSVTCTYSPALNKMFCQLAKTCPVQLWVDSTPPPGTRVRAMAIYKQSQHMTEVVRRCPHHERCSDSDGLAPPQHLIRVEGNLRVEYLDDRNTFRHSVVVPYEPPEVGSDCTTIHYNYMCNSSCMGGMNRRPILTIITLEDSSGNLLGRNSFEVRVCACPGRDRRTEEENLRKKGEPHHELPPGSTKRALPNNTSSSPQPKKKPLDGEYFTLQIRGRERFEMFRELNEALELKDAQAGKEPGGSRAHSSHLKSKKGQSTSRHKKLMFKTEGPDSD
How it was run: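 HCT-116 p53-bla cells (4000/well) plated 5 h, dosed with compound (217-fold DMSO dilution) for 16 h at 37 C; CCF4-AM substrate 2 h at room temperature. Activity is the 460/530 nm emission ratio (405 nm excitation), fitted in gain-of-signal direction versus DMSO.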

[2] = TOX21_p53_BLA_p5_viability: Viability Assessment in the Tox21 HCT-116 p53 Agonism Beta-lactamase Assay, Phase 5 (AID 2283600)
How it was run: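 ATP luminescence (CellTiter-Glo, 30 min, RT) served as the viability read-out, with loss of signal indicating cytotoxicity. Compounds in DMSO were pinned at a 217-fold dilution onto 4000 cells/well and incubated 16 h, 37C.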

[3] = target: Cellular tumor antigen p53 (Homo sapiens) (UniProt P04637); experiment: TOX21_p53_BLA_p4_ratio: Tox21 HCT-116 p53 Agonism Beta-lactamase Assay, Ratio, Phase 4 (AID 2283601)
How it was run: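 HCT-116 p53 beta-lactamase reporter cells (4000/well) preincubated 5 h, then compound (217-fold dilution of DMSO stock) for 16 h at 37C. CCF4-AM substrate added 2 h at room temperature; 460/530 nm emission ratio fitted upward versus DMSO.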

[4] = Tanguay_ZF_120hpf_MORT_legacy: (Legacy) Oregon State University Tanguay Lab 120 Hour Post-fertilization zebrafish Assay for Mortality (AID 2283633)
How it was run: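 Brightfield scoring of embryo death (binary) at 24 and 120 hpf; static exposure 6–120 hpf, 28C, sealed and foil-covered. Pronase-dechorionated 5D wild-type larvae, single embryo per well. DMSO 0.64% v/v; trimethyltin chloride 5uM positive control.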

[5] = Tanguay_ZF_120hpf_YSE_legacy: (Legacy) Oregon State University Tanguay Lab 120 Hour Post-fertilization zebrafish Assay for Yolk Sac Edema (AID 2283634);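 for AC50: actives raise the incidence of yolk sac edema above the DMSO baseline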
How it was run: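 Binary brightfield scoring of yolk sac edema at 120 hpf; DMSO baseline, gain-of-signal fitting. Dechorionated 5D larvae, one per well, static exposure 6–120 hpf, 28C, 0.64% DMSO. Dead embryos not scored.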

[6] = Tanguay_ZF_120hpf_EYE_legacy: (Legacy) Oregon State University Tanguay Lab 120 Hour Post-fertilization zebrafish Assay for Eye Malformation (AID 2283636);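 note: binary presence or absence of eye malformation scored by brightfield in 120 hpf larvae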
How it was run: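 5D wild-type embryos, pronase-dechorionated at 4 hpf; static exposure 6–120 hpf, 28C, dark; DMSO 0.64% final; 5uM trimethyltin chloride positive control. Binary eye-defect scoring at 120 hpf; dead embryos not scored.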

[7] = Tanguay_ZF_120hpf_SNOU_legacy: (Legacy) Oregon State University Tanguay Lab 120 Hour Post-fertilization zebrafish Assay for Snout Malformation (AID 2283637)
How it was run: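 Binary brightfield scoring of snout malformation at 120 hpf. Dechorionated 5D wild-type embryos, one per well, static exposure from 6 hpf at 28C, sealed and dark; final DMSO 0.64% (vol/vol), DMSO as baseline; 5uM trimethyltin chloride positive control.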

[8] = Tanguay_ZF_120hpf_OTIC_legacy: (Legacy) Oregon State University Tanguay Lab 120 Hour Post-fertilization zebrafish Assay for Otic Vesicle Malformation (AID 2283639)
How it was run: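 Binary scoring of otic vesicle defects at 120 hpf in zebrafish (Tropical 5D) held under static exposure at 28C, sealed and shaded, with final DMSO 0.64%. Embryos dying by 24 or 120 hpf excluded; fitted positively against DMSO.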

[9] = Tanguay_ZF_120hpf_PE_legacy: (Legacy) Oregon State University Tanguay Lab 120 Hour Post-fertilization zebrafish Assay for Pericardial Edema (AID 2283640);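 for AC50: potency for increased incidence of pericardial edema versus DMSO baseline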
How it was run: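 Static waterborne exposure, 5D wild-type embryos, 28C, to 120 hpf; final DMSO 0.64% (vol/vol). Binary PE call at 120 hpf by brightfield; fitted upward vs DMSO baseline. 5uM trimethyltin chloride as positive control.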

[10] = Tanguay_ZF_120hpf_BRAI_legacy: (Legacy) Oregon State University Tanguay Lab 120 Hour Post-fertilization zebrafish Assay for Brain Malformation (AID 2283641)
How it was run: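 Read-out: binary brain morphology call at 120 hpf (brightfield), fitted in gain-of-signal direction vs DMSO. Wild-type Tropical 5D embryos, static exposure, 28C, 0.64% DMSO final; 5uM trimethyltin chloride as positive control.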

[11] = Tanguay_ZF_120hpf_SOMI_legacy: (Legacy) Oregon State University Tanguay Lab 120 Hour Post-fertilization zebrafish Assay for Somite Malformation (AID 2283647)
How it was run: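 Binary brightfield scoring of somite defects at 120 hpf in 5D wild-type larvae; one dechorionated embryo per well, static exposure from 6 hpf, 28C, sealed and dark. Final DMSO 0.64%; trimethyltin chloride 5uM positive control.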

[12] = Tanguay_ZF_120hpf_PFIN_legacy: (Legacy) Oregon State University Tanguay Lab 120 Hour Post-fertilization zebrafish Assay for Pectoral Fin Malformation (AID 2283648);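 note: each larva judged yes or no for fin defect by brightfield with dead larvae skipped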
How it was run: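 Binary pectoral fin malformation call at 120 hpf by brightfield microscopy; 5D wild-type zebrafish, chorion removed at 4 hpf, one embryo per well from 6 hpf, static exposure at 28C; DMSO (0.64% final) as baseline.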

[13] = Tanguay_ZF_120hpf_CFIN_legacy: (Legacy) Oregon State University Tanguay Lab 120 Hour Post-fertilization zebrafish Assay for Caudal Fin Malformation (AID 2283649)
How it was run: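 Dechorionated 5D wild-type zebrafish, static exposure 6–120 hpf, 28C, sealed and dark, 0.64% v/v DMSO final. Binary fin-malformation call at 120 hpf, brightfield; gain of signal vs DMSO baseline.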

[14] = Tanguay_ZF_120hpf_PIG_legacy: (Legacy) Oregon State University Tanguay Lab 120 Hour Post-fertilization zebrafish Assay for Pigmentation Malformation (AID 2283650);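 note: dechorionated Tropical 5D zebrafish embryos exposed singly from 6 to 120 hpf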
How it was run: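 Brightfield scoring of pigmentation malformation at 120 hpf, recorded as binary present/absent per larva. Exposure: dechorionated 5D wild-type embryos, one per well, static from 6 hpf at 28C, final DMSO 0.64% (vol/vol). Dead embryos not scored.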

[15] = Tanguay_ZF_120hpf_SWIM_legacy: (Legacy) Oregon State University Tanguay Lab 120 Hour Post-fertilization zebrafish Assay for Swim Bladder Malformation (AID 2283654);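 note: swim bladder malformation in each larva scored yes or no under brightfield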
How it was run: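 Tropical 5D embryos dechorionated at 4 hpf; 1 embryo/well from 6 hpf; static, sealed, dark exposure at 28C until 120 hpf; final DMSO 0.64%; 5uM trimethyltin chloride positive control; swim bladder defect recorded yes/no; dead embryos not scored.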

[16] = Tanguay_ZF_120hpf_AXIS_legacy: (Legacy) Oregon State University Tanguay Lab 120 Hour Post-fertilization zebrafish Assay for Body Axis Malformation (AID 2283635);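 for AC50: potency for an increased fraction of larvae scored with body axis malformation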
How it was run: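 Embryos: 5D wild-type, pronase-dechorionated 4 hpf; static exposure 6–120 hpf, 28C, sealed, dark, 1 embryo/well, 0.64% DMSO. 120 hpf axis malformation scored present/absent; dead embryos excluded. Analysed as gain of signal vs DMSO.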

[17] = Tanguay_ZF_120hpf_JAW_legacy: (Legacy) Oregon State University Tanguay Lab 120 Hour Post-fertilization zebrafish Assay for Jaw Malformation (AID 2283638);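 for AC50: active means more embryos with jaw malformation than DMSO controls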
How it was run: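 Binary jaw-malformation calls at 120 hpf by brightfield imaging; DMSO (0.64% v/v) = baseline. Embryos: 5D wild-type, pronase-dechorionated, one per well from 6 hpf, static exposure, 28C, sealed, dark.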

[18] = Tanguay_ZF_120hpf_CIRC_legacy: (Legacy) Oregon State University Tanguay Lab 120 Hour Post-fertilization zebrafish Assay for Circulatory Malformation (AID 2283651)
How it was run: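 Binary circulatory malformation call at 120 hpf by brightfield imaging of zebrafish larvae; chorion removed at 4 hpf, static exposure from 6 hpf in sealed dark plates at 28C, final DMSO 0.64%; non-mortality endpoints skipped if embryo died.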

[19] = read-out: kallikrein-3 (KLK3), KLK3 (gene 354); experiment: LTEA_HepaRG_KLK3: Life Technologies and Expression Analysis (LTEA) Assay for kallikrein-3 (KLK3) using HepaRG (AID 2283652; active = hit-call score of the fitted dose curve at least 0.9, where 1 is the maximum; inactive = score below 0.9); details: mRNA level, 48 h; actives raise or lower the signal
How it was run: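 KLK3 transcript levels were measured by TaqMan qRT-PCR with normalisation to three housekeeping genes. HepaRG cultures received chemicals for 48 h at up to 100 uM (half-log, 8 points, 0.5% DMSO vehicle), fitted in both directions against DMSO.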

[20] = read-out: solute carrier (SLC22A6), SLC22A6 (gene 9356); experiment: LTEA_HepaRG_SLC22A6: Life Technologies and Expression Analysis (LTEA) Assay for solute carrier (SLC22A6) using HepaRG (AID 2283653; active = hit-call score of the fitted dose curve at least 0.9, where 1 is the maximum; inactive = score below 0.9); details: mRNA level, 48 h; actives raise or lower the signal
How it was run: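 HepaRG, human liver line; 48 h chemical exposure; 8-pt half-log series from 100 uM in 0.5% DMSO, duplicate wells. Readout: TaqMan qRT-PCR of SLC22A6 mRNA, housekeeping-normalised; bidirectional curve fit vs DMSO baseline.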

Measured: AC50

CC(C)(C)CC(C)(C)c1ccc(O)c(-n2nc3ccccc3n2)c1
inactive: [1] | [2] | [3] | [4] | [5] | [6] | [7] | [8] | [9] | [10] | [11] | [12] | [13] | [14] | [15]

c1ccc2cc3c(ccc4ccccc43)cc2c1
inactive: [1] | [2] | [3] | [4] | [11] | [13] | [14] | [15]
active: [5] 41.6 µM | [6] 45.6 µM | [7] 46.5 µM | [8] 40.6 µM | [9] 33.4 µM | [10] 48.5 µM

CCCCCCCCCCCCCC[N+](C)(C)C
inactive: [1] | [2]
active: [1] 31.2 µM and 16.1 µM | [2] 76.6 µM and 45.3 µM | [3] 63.8 µM and 26.6 µM and 23.1 µM

Cc1cc(CCN2CCN(c3nsc4ccccc34)CC2)cc2c1NC(=O)CC2(C)C
inactive: [1] | [2] | [4]
active: [3] 82.8 µM | [5] 3.6 µM | [16] 5.38 µM | [6] 3.05 µM | [7] 3.18 µM | [17] 3.26 µM | [8] 6.42 µM | [9] 2.96 µM | [10] 5.16 µM | [11] 3.88 µM | [12] 5.62 µM | [13] 6.48 µM | [14] 6.31 µM | [18] 5.83 µM | [15] 3.82 µM

C[C@@H]1C[C@H]2[C@@H]3CCC4=CC(=O)C=C[C@]4(C)[C@@]3(F)[C@@H](O)C[C@]2(C)[C@@]1(O)C(=O)COP(=O)(O)O
inactive: [1] | [2] | [4] | [5] | [6] | [7] | [8] | [9] | [10] | [11] | [12] | [13] | [14] | [15]

CCCCCCCCCCCCc1ccccc1S(=O)(=O)O
inactive: [4] | [5] | [6] | [7] | [8] | [9] | [11] | [12] | [13] | [15]

OC1CCCCC1
inactive: [1] | [2] | [4] | [5] | [6] | [7] | [17] | [8] | [9] | [10] | [11] | [12] | [13] | [14] | [15]

N#C[C@@H]1CC(F)(F)CN1C(=O)CNC1CC2CCC(C1)N2c1ncccn1 (some centres undefined)
inactive: [2] | [3] | [4] | [5] | [16] | [6] | [7] | [8] | [10] | [11] | [12] | [13] | [14] | [18]

ClC1=C(Cl)C(Cl)(Cl)C(Cl)=C1Cl
inactive: [1] | [2] | [3] | [5] | [6] | [7] | [8] | [9] | [10] | [11] | [13] | [14] | [19] | [20]

CN1CCC[C@H]1c1cccnc1
inactive: [4] | [5] | [6] | [7] | [8] | [9] | [10] | [11] | [12] | [13] | [14] | [15]

CCOC(=O)CC(O)(CC(=O)OCC)C(=O)OCC
inactive: [3] | [4] | [5] | [16] | [6] | [7] | [8] | [9] | [10] | [11] | [12] | [14] | [15]

CC(O)C(=O)O (centres undefined)
inactive: [1] | [3]

OCCC(F)(F)C(F)(F)C(F)(F)C(F)(F)C(F)(F)C(F)(F)F
inactive: [1] | [2] | [3] | [4] | [5] | [8] | [9] | [10] | [11] | [13] | [14] | [15]

CC(C)(C)c1cc(C(C)(C)C)c(O)c(C(C)(C)C)c1
inactive: [1] | [2] | [4] | [5] | [6] | [7] | [9] | [10] | [12] | [13] | [14] | [20] | [15]

CN(C)C=O
inactive: [1] | [3] | [4] | [5] | [7] | [17] | [8] | [10] | [11] | [12] | [13] | [14] | [15]

CCCCCCC(=O)O
inactive: [2] | [3] | [4] | [5] | [7] | [17] | [8] | [9] | [10] | [11] | [12] | [13] | [14] | [15]

O=c1c(-c2ccc(O)cc2)coc2cc(O)ccc12
inactive: [1] | [2] | [3] | [4] | [5] | [6] | [7] | [8] | [9] | [11] | [12] | [14] | [15]

CC(=O)CC(C)(C)O
inactive: [1] | [3] | [4] | [5] | [16] | [7] | [8] | [9] | [10] | [11] | [12] | [13] | [14]
